The values below come from PubChem BioAssay.

Assay [1] in a line: antimalarial activity against Dd2 strain (AID 2302;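 active means growth inhibition above 50% at the single 2 µM test dose, taken to imply half-maximal potency below 2 µM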;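 further: 0% = DMSO untreated growth and 100% = chloroquine plus artemisinin killed control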). The settings on record: P. falciparum Dd2 in RBCs, LDH growth readout, 72 h; at 2 µM; stronger effect = higher value.
Assay [2] in a line: HepG2 cytotoxicity, primary screen, cytotoxicity control for P. falciparum antimalarial project, cell-based, ATP luminescence (AID 2303;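 active means inhibition above 50%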;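 further: 0% = DMSO wells and 100% = digitonin-killed cells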). To be noted: HepG2 viability, 24-48 h, at 10 µM, stronger effect = higher value.
The target in assay [3] is L-lactate dehydrogenase (Plasmodium falciparum (isolate CDC / Honduras)) (UniProt Q27743). The assay can be described thus: PfLDH activity inhibition – cell lysate, 3D7 strain, counter-screen for P. falciparum growth inhibition project (AID 2304).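 Further: 0% = vehicle and 100% = reference inhibitor.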 The settings on record: P. falciparum 3D7 crude extract, LDH APAD/NBT absorbance; at 2 µM; stronger effect = higher value. In general terms: A counterscreen serves to expose hits that act by an unwanted route or on another target.
Sequence of L-lactate dehydrogenase (Plasmodium falciparum (isolate CDC / Honduras)) (Q27743 whole entry, looked up): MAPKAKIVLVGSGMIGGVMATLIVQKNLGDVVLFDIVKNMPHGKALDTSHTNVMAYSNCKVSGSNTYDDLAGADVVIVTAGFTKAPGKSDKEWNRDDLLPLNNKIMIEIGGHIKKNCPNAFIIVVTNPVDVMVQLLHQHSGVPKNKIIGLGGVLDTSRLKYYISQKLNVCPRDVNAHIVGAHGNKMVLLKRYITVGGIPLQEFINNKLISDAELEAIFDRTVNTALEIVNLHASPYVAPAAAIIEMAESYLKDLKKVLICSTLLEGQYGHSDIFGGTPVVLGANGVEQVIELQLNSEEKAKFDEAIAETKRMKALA

The nature of assay [4]: inhibition of 3D7 malaria parasite growth – strain 3D7 (AID 2306).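 Further: 0% = DMSO wells and 100% = chloroquine plus artemisinin control wells.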 To be noted: P. falciparum 3D7 erythrocytic growth, LDH absorbance, 72 h; at 2 µM; stronger effect = higher value.
The target in assay [5] is Calcium-dependent protein kinase 1 (Plasmodium falciparum (isolate 3D7)) (UniProt P62344). The assay can be described thus: PfCDPK1 kinase inhibitors, biochemical, TCAMS library (AID 1159585; cut-off not given, nearly all actives have IC50 up to about 0.98 µM;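 further: inhibitors leave more ATP so luminescence rises with inhibition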). The settings on record: recombinant PfCDPK1, Kinase-Glo ATP depletion luminescence.
Sequence of Calcium-dependent protein kinase 1 (Plasmodium falciparum (isolate 3D7)) (P62344 whole entry, looked up): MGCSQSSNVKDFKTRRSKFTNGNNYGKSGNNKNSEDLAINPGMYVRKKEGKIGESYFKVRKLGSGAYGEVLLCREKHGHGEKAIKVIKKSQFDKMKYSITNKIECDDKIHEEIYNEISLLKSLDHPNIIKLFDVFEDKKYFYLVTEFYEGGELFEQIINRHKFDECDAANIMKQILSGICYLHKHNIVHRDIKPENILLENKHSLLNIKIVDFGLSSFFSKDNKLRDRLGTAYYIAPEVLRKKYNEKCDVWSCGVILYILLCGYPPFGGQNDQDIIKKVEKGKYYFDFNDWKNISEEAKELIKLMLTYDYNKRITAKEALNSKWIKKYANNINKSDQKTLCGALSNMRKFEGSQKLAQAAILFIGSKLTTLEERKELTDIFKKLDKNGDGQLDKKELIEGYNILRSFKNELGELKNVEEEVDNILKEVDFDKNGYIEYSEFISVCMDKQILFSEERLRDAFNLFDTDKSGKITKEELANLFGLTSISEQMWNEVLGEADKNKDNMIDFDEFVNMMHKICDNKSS
Assay [6] addresses Plasmodium falciparum protein kinase 6 (PK6, PF3D7_1337100) (UniProt Q8IDW1). In words: PfPK6 kinase inhibitors, biochemical, TCAMS library (AID 1159586). The settings on record: recombinant PfPK6, Kinase-Glo ATP depletion luminescence. Background: Kinase-Glo reads ATP consumption through a luciferase reaction.
The target of assay [7] is Protein kinase 7 (PK7), Plasmodium falciparum 3D7 (PF3D7_0213400) (UniProt Q7YTF7). The assay can be described thus: inhibition of Plasmodium PK7 catalytic activity – biochemical, TCAMS antimalarial set, Kinase-Glo luminescence (AID 1159587). The settings on record: recombinant PfPK7, Kinase-Glo ATP depletion luminescence.
Sequence of Protein kinase 7 (PK7), Plasmodium falciparum 3D7 (PF3D7_0213400) (Q7YTF7 1-343): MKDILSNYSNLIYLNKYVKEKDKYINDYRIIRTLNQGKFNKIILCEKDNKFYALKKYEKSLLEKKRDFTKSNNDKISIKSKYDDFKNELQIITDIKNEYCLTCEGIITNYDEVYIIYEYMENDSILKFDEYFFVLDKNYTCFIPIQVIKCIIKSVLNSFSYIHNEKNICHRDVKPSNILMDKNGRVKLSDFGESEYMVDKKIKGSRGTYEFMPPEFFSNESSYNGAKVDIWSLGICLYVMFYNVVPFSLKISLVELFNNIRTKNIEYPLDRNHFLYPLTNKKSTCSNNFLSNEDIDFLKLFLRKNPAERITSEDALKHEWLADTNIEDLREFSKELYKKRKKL
For assay [8], the target named is Calcium-dependent protein kinase 4 (Plasmodium falciparum (isolate 3D7)) (UniProt Q8IBS5). In words: PfCDPK4 kinase inhibitors, biochemical, TCAMS library (AID 1159588; cut-off not given, nearly all actives have IC50 up to about 0.91 µM). To be noted: recombinant PfCDPK4, Kinase-Glo ATP depletion luminescence.
Sequence of Calcium-dependent protein kinase 4 (Plasmodium falciparum (isolate 3D7)) (Q8IBS5 whole entry, looked up): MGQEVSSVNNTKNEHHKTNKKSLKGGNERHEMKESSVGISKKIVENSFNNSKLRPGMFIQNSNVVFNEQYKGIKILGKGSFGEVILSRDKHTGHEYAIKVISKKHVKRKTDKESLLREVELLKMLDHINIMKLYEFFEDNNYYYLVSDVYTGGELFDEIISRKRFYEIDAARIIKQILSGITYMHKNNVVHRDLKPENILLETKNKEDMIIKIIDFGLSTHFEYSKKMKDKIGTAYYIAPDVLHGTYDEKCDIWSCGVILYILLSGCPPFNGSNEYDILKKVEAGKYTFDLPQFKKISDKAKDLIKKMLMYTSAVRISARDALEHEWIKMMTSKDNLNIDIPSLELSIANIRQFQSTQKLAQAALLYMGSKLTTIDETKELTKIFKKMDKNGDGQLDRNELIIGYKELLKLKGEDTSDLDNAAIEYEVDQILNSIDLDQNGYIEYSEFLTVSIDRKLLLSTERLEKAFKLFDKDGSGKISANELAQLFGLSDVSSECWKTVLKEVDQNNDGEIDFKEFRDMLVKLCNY

A number with no mark means an inactive call. For part of these data: Results with a measured potency or affinity are listed apart. Active and inactive are the calls of the source. Unless noted, how the calls were made is not given here.

What is called inhibition is the relative decrease from the control value, in per cent.

Sequence of Plasmodium falciparum protein kinase 6 (PK6, PF3D7_1337100) (Q8IDW1 1-305): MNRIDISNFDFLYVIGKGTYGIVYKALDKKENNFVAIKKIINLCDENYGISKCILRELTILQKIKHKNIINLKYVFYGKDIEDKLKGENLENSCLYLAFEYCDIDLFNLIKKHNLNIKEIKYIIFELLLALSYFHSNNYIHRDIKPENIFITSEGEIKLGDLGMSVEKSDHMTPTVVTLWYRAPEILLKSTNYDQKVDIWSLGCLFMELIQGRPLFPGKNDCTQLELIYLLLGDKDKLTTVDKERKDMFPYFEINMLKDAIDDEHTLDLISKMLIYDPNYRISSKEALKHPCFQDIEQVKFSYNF

For `CO/C(=C\C=C\c1cc2cc(Cl)c(Cl)cc2[nH]1)C(=O)NCCCN1CCN(c2ccc(OC)cc2)CC1`, the growth inhibition is 44% in assay [1] and 99% (active) in assay [4]. Further, the inhibition in assay [2] is 40%; in assay [3], -7%. In addition, the result in assay [5], in assay [6], in assay [7] and in assay [8] was inactive.

Turning to `Cc1cc(CN2CCC(C(=O)Nc3ccc(-c4nc5ccccc5[nH]4)cc3)CC2)oc1C`, the values for the growth inhibition in assay [1] and in assay [4] were 9% and 95% (active), respectively. Besides, the results for the inhibition in assay [2] and in assay [3] were -7% and -4%, respectively. In addition, the result in assay [5], in assay [6], in assay [7] and in assay [8] was inactive.

For the compound `COc1ccccc1CC1CCCN(C2CCC(NC(=O)c3cc4ccccc4[nH]3)CC2)C1` (centres undefined), the growth inhibition in assay [1] is 21%; in assay [4], 98% (active). Moreover, the results for the inhibition in assay [2] and in assay [3] were 23% and -2%, respectively. For the same compound, the outcome in assay [5], in assay [6], in assay [7] and in assay [8] was inactive.

Turning to `COc1ccc(-c2ccc(NC(=O)c3ccc(Cl)cc3)cc2)cc1CN(C)CCN(C)C`, the growth inhibition in assay [1] is 61% (active); in assay [4], 97% (active). Besides, the inhibition is 37% in assay [2] and -2% in assay [3]. Moreover, the result in assay [5], in assay [6], in assay [7] and in assay [8] was inactive.

`CCN(CCCN1CCCCC1)c1cc(C)nc(Nc2ccc(C)cc2Cl)n1`: the growth inhibition in assay [1] is 25%; in assay [4], 93% (active). Moreover, the inhibition is 44% in assay [2] and 1% in assay [3]. Besides, the result in assay [5], in assay [6], in assay [7] and in assay [8] was inactive.

As for `CCOc1ccc2c(NN=Cc3ccccc3OC)cc(C)nc2c1`, the growth inhibition was 93% (active) in assay [1] and 99% (active) in assay [4]. For the same compound, the values for the inhibition in assay [2] and in assay [3] were 11% and 0%, respectively. Besides, the result in assay [5], in assay [6], in assay [7] and in assay [8] was inactive.

As for `Cc1ccc(C2(C)CN(CCCOc3cccc(-c4ccc(C(=O)NC(C)C)cc4)c3)CCO2)cc1` (centres undefined), the growth inhibition in assay [1] is 89% (active); in assay [4], 93% (active). The inhibition is 15% in assay [2] and 0% in assay [3]. For the same compound, the outcome in assay [5], in assay [6], in assay [7] and in assay [8] was inactive.

Consider `CCCCCCN1CCCN(Cc2ccc(C(=O)Nc3ccc(F)c(F)c3)cc2)CC1`, for which the growth inhibition in assay [1] is 48%; in assay [4] it was 84% (active). In addition, the inhibition in assay [2] was 50% (active); in assay [3] it was -8%. Also, the result in assay [5], in assay [6], in assay [7] and in assay [8] was inactive.

`O=C(NCCc1cccc(F)c1)c1cc(Br)cc(N2CCN(c3ccncc3)CC2)c1`: the growth inhibition is 86% (active) in assay [1] and 100% (active) in assay [4]. Also, the inhibition in assay [2] is 34%; in assay [3], 0%. Also, the result in assay [5], in assay [6], in assay [7] and in assay [8] was inactive.

For the compound `CCC(=O)N1CCc2cc(Br)cc(S(=O)(=O)N3CC(C)CC(C)C3)c21` (centres undefined), the figures for the growth inhibition in assay [1] and in assay [4] were 84% (active) and 85% (active), respectively. In addition, the inhibition in assay [2] was 5%; in assay [3], -3%. Further, the result in assay [5], in assay [6], in assay [7] and in assay [8] was inactive.

Consider `Cc1cc(C=C2SC(=Nc3ccccc3)N(C3CCCC3)C2=O)c(C)n1-c1ccc(Cl)cc1`, for which the values for the growth inhibition in assay [1] and in assay [4] were 70% (active) and 100% (active), respectively. The results for the inhibition in assay [2] and in assay [3] were -8% and -1%, respectively. The result in assay [5], in assay [6], in assay [7] and in assay [8] was inactive.

For `CC(=O)NC1=NC(C)(C)N(OCCCOc2ccc(Cl)c(Cl)c2)C(NC(C)=O)=N1`, the figures for the growth inhibition in assay [1] and in assay [4] were 94% (active) and 96% (active), respectively. Moreover, the inhibition in assay [2] was 65% (active); in assay [3], 0%. The outcome in assay [5], in assay [6], in assay [7] and in assay [8] was inactive.

For the compound `O=C(Nc1ccc(S(=O)(=O)N2CCCCC2)cc1)c1cc(-c2cc(Cl)ccc2O)n[nH]1`, the growth inhibition in assay [1] was 87% (active); in assay [4], 97% (active). The inhibition in assay [2] was 36%; in assay [3], 0%. The outcome in assay [5], in assay [6], in assay [7] and in assay [8] was inactive.

On to `O=c1cc(NC[C@@H]2CCC[C@@H]2NCc2ccc(Cl)c(Cl)c2)[nH]c2ccccc12`, for which the growth inhibition in assay [1] was 75% (active); in assay [4] it was 100% (active). Moreover, the inhibition in assay [2] was 9%; in assay [3], -1%. Further, the result in assay [5], in assay [6], in assay [7] and in assay [8] was inactive.

In the case of `CCOc1ccc(N2CCN(CCCCNC(=O)c3ccc(NC(=O)c4ccc(Cl)cc4)cc3)CC2)c(OCC)c1`, the results for the growth inhibition in assay [1] and in assay [4] were 65% (active) and 102% (active), respectively. Besides, the inhibition in assay [2] is 36%; in assay [3] it was 2%. In addition, the result in assay [5], in assay [6], in assay [7] and in assay [8] was inactive.

On to `Cc1ccc(C(C#N)c2ccc3c(C(F)(F)F)cc(C(F)(F)F)nc3n2)cc1` (centres undefined), for which the growth inhibition in assay [1] is 36%; in assay [4], 96% (active). In addition, the inhibition was 14% in assay [2] and 2% in assay [3]. Also, the result in assay [5], in assay [6], in assay [7] and in assay [8] was inactive.

On to `O=C(Cc1ccccc1)NC(c1ccccc1)c1ccc2cccnc2c1O` (centres undefined), for which the results for the growth inhibition in assay [1] and in assay [4] were 61% (active) and 89% (active), respectively. Also, the inhibition in assay [2] is 49%; in assay [3], 3%. Moreover, the outcome in assay [5], in assay [6], in assay [7] and in assay [8] was inactive.

In the case of `Cc1c(Cn2nc(Cl)c(N3CCNCC3)cc2=O)cccc1NC(=O)Nc1ccc(-c2ccccc2)cc1`, the growth inhibition was 29% in assay [1] and 80% (active) in assay [4]. Besides, the inhibition in assay [2] is 96% (active); in assay [3], 2%. The outcome in assay [5], in assay [6], in assay [7] and in assay [8] was inactive.
